Experimental findings from PubChem BioAssay (NCATS) are described below.

A number with no mark means an inactive call. Records with an inconclusive call do not appear. Activity calls are given as the source filed them. Unless noted, the call rests on the fitted dose curve; in most records, active means well fitted curve in the direction sought with a large enough effect; inconclusive means small, poorly fitted or top-dose-only effect, or another doubt; inactive means no such curve, though single readings can be large; an effect the other way counts as inactive or inconclusive.

Chain of Cytochrome P450 3A4 (Homo sapiens) (P08684 whole entry, looked up): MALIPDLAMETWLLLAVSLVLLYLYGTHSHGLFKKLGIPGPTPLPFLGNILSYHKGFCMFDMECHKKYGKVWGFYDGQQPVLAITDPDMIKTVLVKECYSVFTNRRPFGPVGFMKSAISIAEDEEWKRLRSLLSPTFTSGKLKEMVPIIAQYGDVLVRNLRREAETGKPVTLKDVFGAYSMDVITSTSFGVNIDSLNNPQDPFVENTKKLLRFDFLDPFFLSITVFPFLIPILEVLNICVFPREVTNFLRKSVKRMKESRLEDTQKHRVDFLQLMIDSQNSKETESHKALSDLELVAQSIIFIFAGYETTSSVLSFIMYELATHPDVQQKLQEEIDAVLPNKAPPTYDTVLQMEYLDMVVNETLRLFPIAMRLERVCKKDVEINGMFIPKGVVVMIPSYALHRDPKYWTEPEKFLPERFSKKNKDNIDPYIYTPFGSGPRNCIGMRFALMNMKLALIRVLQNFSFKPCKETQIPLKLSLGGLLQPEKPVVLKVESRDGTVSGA
Chain of Cytochrome P450 2C19 (Homo sapiens) (P33261 whole entry, looked up): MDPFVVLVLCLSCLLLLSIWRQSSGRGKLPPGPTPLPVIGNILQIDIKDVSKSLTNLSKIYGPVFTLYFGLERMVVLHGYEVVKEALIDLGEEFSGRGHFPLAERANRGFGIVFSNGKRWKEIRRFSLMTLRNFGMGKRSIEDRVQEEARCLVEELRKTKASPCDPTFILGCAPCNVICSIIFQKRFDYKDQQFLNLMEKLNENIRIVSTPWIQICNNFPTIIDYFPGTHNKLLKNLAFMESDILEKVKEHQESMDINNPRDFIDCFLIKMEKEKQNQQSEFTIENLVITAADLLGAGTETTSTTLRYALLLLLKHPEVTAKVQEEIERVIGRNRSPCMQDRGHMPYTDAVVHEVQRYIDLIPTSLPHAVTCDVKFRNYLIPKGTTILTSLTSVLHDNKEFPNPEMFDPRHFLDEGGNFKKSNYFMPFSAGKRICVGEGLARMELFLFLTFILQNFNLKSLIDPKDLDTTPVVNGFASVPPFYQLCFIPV
Chain of Cytochrome P450 2D6 (Homo sapiens) (P10635 whole entry, looked up): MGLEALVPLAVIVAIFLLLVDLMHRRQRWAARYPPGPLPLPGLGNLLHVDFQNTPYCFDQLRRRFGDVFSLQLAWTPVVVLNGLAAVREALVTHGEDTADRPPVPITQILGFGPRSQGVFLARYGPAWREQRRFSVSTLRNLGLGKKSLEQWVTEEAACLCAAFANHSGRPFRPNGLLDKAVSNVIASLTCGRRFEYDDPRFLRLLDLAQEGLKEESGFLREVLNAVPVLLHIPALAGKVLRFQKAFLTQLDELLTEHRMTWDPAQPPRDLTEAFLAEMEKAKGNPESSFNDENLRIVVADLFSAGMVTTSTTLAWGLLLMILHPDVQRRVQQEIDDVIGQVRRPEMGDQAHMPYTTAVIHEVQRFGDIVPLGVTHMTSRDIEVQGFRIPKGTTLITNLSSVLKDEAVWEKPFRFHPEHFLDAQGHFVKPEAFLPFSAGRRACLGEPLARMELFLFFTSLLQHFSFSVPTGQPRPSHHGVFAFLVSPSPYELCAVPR

The target in the first test is Cytochrome P450 2C9 (Homo sapiens) (UniProt P11712). Briefly: qHTS Assay for Inhibitors and Substrates of Cytochrome P450 2C9 (AID 883). Further: on the % scale 0 is the no-effect control and ±100 the full control effect; nearly all actives have a fitted effect of over 60% in size. The following applies: recombinant CYP2C9, luciferin-H luminescence, 60 min; series mostly up to 57.1 µM. The method in brief: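 Luminescent read-out of deoxyluciferin hydroxylation, normalized to 57uM sulphaphenazole (AC100). Reaction: 10nM enzyme, 100uM Luciferin-H (equal to KM), 25mM KPO4, 10 min compound preincubation, then 60 min with NADPH regeneration, both at 37C.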
Chain of Cytochrome P450 2C9 (Homo sapiens) (P11712 whole entry, looked up): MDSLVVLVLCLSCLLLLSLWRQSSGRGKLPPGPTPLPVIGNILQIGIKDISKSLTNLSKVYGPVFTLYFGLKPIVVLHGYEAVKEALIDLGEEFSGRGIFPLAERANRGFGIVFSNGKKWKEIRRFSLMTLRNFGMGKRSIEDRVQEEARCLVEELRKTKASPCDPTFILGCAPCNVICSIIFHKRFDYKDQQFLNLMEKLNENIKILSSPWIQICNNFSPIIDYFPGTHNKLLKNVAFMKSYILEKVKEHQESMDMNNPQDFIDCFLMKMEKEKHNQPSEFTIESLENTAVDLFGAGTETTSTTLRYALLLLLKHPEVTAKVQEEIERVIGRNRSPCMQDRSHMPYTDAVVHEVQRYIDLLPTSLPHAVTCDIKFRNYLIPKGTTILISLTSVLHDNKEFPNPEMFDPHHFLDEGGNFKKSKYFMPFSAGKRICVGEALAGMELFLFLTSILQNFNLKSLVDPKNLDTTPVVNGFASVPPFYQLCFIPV
Background: qHTS replaces the single test concentration by a dilution series.
As for `COc1ccc(-n2c(=O)c(-c3cccs3)nc3cnc(N(C)C)nc32)cc1`, the Potency result was “inactive”.
Turning to `c1ccc(Nc2cc(-c3ccoc3)ncn2)cc1`, the activity change, negative = inhibition was -13.3% [at 2.29 µM].
On the same count and under the same terms, the same measure for `COCCNc1ncncc1-c1c(C)noc1C`: 23.1% [at 2.29 µM].

For the next test, the target named is Cytochrome P450 3A4 (Homo sapiens) (UniProt P08684). Briefly: qHTS Assay for Inhibitors and Substrates of Cytochrome P450 3A4 (AID 884). Further: nearly all actives have a fitted effect of over 50% in size. Further: potency means the concentration at half of the fitted maximal effect. On activity change, negative = inhibition: on the % scale 0 is the no-effect control and ±100 the full control effect. The following applies: recombinant CYP3A4, Luciferin-PPXE luminescence; series mostly up to 57.1 µM. The method in brief:
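Luminescent readout of luciferin produced by CYP3A4 (20 nM) dealkylation of Luciferin-PPXE, 25 uM (its KM). NADPH-driven reaction ran 60 min at RT after 10 min compound preincubation; data scaled to 57 uM ketoconazole as 100% inhibition.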
In the case of `O=c1c(-c2ccc(F)cc2)nc2cnc(N3CCNCC3)nc2n1Cc1ccc(F)cc1`, the Potency was 7.94 µM (active).
On the same count and under the same terms, the same measure for `CN(Cc1ccco1)c1ncncc1-c1ccccc1Cl`: 0.501 µM (active).
Still for that read-out and setting: for `CC(=O)NCCNc1ncncc1-c1ccccc1C` the value was 2.51 µM (active).
On the same count and under the same terms, for `COc1ccc(-c2nc3cnc(N4CCN(C)CC4)nc3n(Cc3ccc(F)cc3)c2=O)cc1` the value was “inactive”; for `CCNc1ncc2nc(-c3cn(C)c4ccccc34)c(=O)n(Cc3cccc(OC)c3)c2n1`, 3.98 µM (active); for `COc1ccc(Oc2ncc3nc(C)c(=O)n(-c4ccccc4)c3n2)cc1`, 5.01 µM (active).
As for `CN(Cc1ccco1)c1ncncc1-c1cccc(C#N)c1`, the Potency is 7.94 µM (active).
Still for that read-out and setting: the same measure for `c1ccc(Nc2cc(-c3ccoc3)ncn2)cc1`: “inactive”; for `COCCNc1ncncc1-c1c(C)noc1C`: 5.01 µM (active); for `CN1CCN(c2ncc3nc(-c4ccc(Cl)cc4)c(=O)n(Cc4cccs4)c3n2)CC1`: “inactive”.

For a further test the target is unchanged. Briefly: qHTS Assay for Activators of Cytochrome P450 3A4 (AID 885). Further: nearly all actives have a fitted effect of over 65% in size. As to conditions: recombinant CYP3A4, Luciferin-PPXE luminescence, 60 min; series mostly up to 57.1 µM. In outline:
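Luminescent readout of luciferin formed from 25 uM Luciferin-PPXE (KM level) by 20 nM CYP3A4 in 200 mM KPO4, with 60 min NADPH-driven reaction at room temperature after 10 min compound exposure. Ketoconazole (57 uM) defined 100% inhibition.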
As to `CN(C)Cc1ccccc1-c1cc(N(C)Cc2ccco2)ncn1`, the Potency entry is “inactive”.
Still for that read-out and setting: the same measure for `CN1CCN(c2ncc3nc(-c4cc(F)cc(F)c4)c(=O)n(C4CC4)c3n2)CC1`: “inactive”; for `O=c1c(-c2ccc(F)cc2)nc2cnc(N3CCNCC3)nc2n1Cc1ccc(F)cc1`: “inactive”.
Same read-out and setting: the same measure for `CN(Cc1ccco1)c1ncncc1-c1ccccc1Cl`: “inactive”.
The same measure, in the same setting: the same measure for `O=c1cnc2cnc(N3CCOCC3)nc2n1CCc1ccccc1`: “inactive”; for `CN1CCN(c2ncncc2-c2ccc(C(=O)N(C)C)cc2)CC1`: “inactive”.
Consider `CC(=O)NCCNc1ncncc1-c1ccccc1C`, for which the Potency result was “inactive”.
Still for that read-out and setting: the same measure for `COCCn1c(=O)cnc2cnc(Oc3ccccc3)nc21`: “inactive”.
Still for that read-out and setting: the same measure for `COc1ccc(CNc2ccnc(-c3ccc4c(c3)OCO4)n2)c(OC)c1`: “inactive”; for `CN(C)c1ncnc2ccc(-c3cccnc3)cc12`: “inactive”; for `CCNc1ncc2nc(-c3cn(C)c4ccccc34)c(=O)n(Cc3cccc(OC)c3)c2n1`: “inactive”.
Same read-out and setting: for `COc1ccc(Oc2ncc3nc(C)c(=O)n(-c4ccccc4)c3n2)cc1` the value was “inactive”; for `CN(C)Cc1ccccc1-c1nc(NCc2cccs2)c2ccccc2n1`, “inactive”; for `CN(Cc1ccco1)c1ncncc1-c1cccc(C#N)c1`, “inactive”.
Take `O=c1c(-c2ccc(F)cc2)nc2cnc(N3CCOCC3)nc2n1Cc1cccs1`: the Potency entry was “inactive”.
The same measure, in the same setting: for `Cn1cc(-c2nc3cnc(Oc4ccccc4)nc3n(C3CC3)c2=O)c2ccccc21` the value was “inactive”.
The same measure, in the same setting: for `O=c1c(-c2cccs2)nc2cnc(N3CCOCC3)nc2n1Cc1ccc(F)cc1` the value was “inactive”.
Still for that read-out and setting: the same measure for `O=c1c(-c2ccc(F)cc2)nc2cnc(Nc3ccccc3)nc2n1C[C@H]1CCCO1`: “inactive”; for `COc1ccc(Oc2ncc3nc(-c4cn(C)c5ccccc45)c(=O)n(C4CC4)c3n2)cc1`: “inactive”; for `COCCNc1ncncc1-c1c(C)noc1C`: “inactive”.
Consider `Cc1noc(C)c1-c1ccc2ncnc(Nc3ccc(F)cc3)c2c1`, for which the Potency entry is “inactive”.
On the same count and under the same terms, for `O=c1c(-c2cccs2)nc2cnc(N3CCOCC3)nc2n1Cc1cccs1` the value was “inactive”; for `CC(=O)NCCNc1ncnc2ccc(-c3c(C)noc3C)cc12`, “inactive”.
The same measure, in the same setting: the same measure for `CN(Cc1ccco1)c1ncncc1-c1ccoc1`: “inactive”.

Another test addresses Cytochrome P450 2D6 (Homo sapiens) (UniProt P10635). The test is described as follows: qHTS Assay for Inhibitors and Substrates of Cytochrome P450 2D6 (AID 891). Further: nearly all actives have a fitted effect of over 60% in size. Further: potency means the concentration at half of the fitted maximal effect.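 On activity change, negative = inhibition: luciferin methyl ether substrate demethylated by CYP2D6 with NADPH regeneration; on the % scale 0 is the no-effect control and ±100 the full control effect.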 The following applies: recombinant CYP2D6, luciferin-ME EGE luminescence; series mostly up to 57.1 µM. The method in brief:
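Luminescent read-out of luciferin formed by 5 nM human CYP2D6 demethylating 30 uM Luciferin-ME EGE (Km level) over 60 min at room temperature after NADPH regeneration addition. Data normalized to full inhibition by 1.43 uM quinidine.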
As to `CN(C)Cc1ccccc1-c1cc(N(C)Cc2ccco2)ncn1`, the Potency was 7.94 µM (active).
On the same count and under the same terms, the same measure for `CN1CCN(c2ncncc2-c2ccc(C(=O)N(C)C)cc2)CC1`: 0.251 µM (active); for `COc1ccc(-n2c(=O)c(-c3cccs3)nc3cnc(N(C)C)nc32)cc1`: “inactive”.

The target in the next test is Cytochrome P450 2C19 (Homo sapiens) (UniProt P33261). The test is described as follows: qHTS Assay for Inhibitors and Substrates of Cytochrome P450 2C19 (AID 899). Further: nearly all actives have a fitted effect of over 60% in size. Further: potency means the concentration at half of the fitted maximal effect. The following applies: recombinant CYP2C19, luciferin-H EGE luminescence; series mostly up to 57.1 µM. In outline:
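Luminescence readout of luciferin formed from 10uM Luciferin-H EGE (KM level) by 5 nM CYP2C19 in 50mM KPO4. 60 min NADPH-driven reaction at 37C after 10 min compound preincubation; data scaled to 57uM ketoconazole inhibition.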
With `CN(Cc1ccco1)c1ncncc1-c1ccccc1Cl`, the Potency was 0.794 µM (active).
With `COc1ccc(CNc2ccnc(-c3ccc4c(c3)OCO4)n2)c(OC)c1`, the Potency was 2.51 µM (active).
In the case of `COc1ccc(-n2c(=O)c(-c3cccs3)nc3cnc(N(C)C)nc32)cc1`, the Potency result is “inactive”.
On to `c1ccc(Nc2cc(-c3ccoc3)ncn2)cc1`, for which the Potency is 7.94 µM (active).

System in the next test: not listed separately
Briefly: qHTS Assay for Identification of Small Molecule Agonists for Hypoxia Response Element Signaling Pathway (AID 914; active means well fitted activation curve with a large enough effect in the signal ratio, with a control signal flat, not every such curve was filed as active; the % refers to the signal ratio; further: potency means the concentration at half of the fitted maximal effect; on activation: % of control where 0% means no effect). The following applies: ME-180 (cervical carcinoma) HRE-bla reporter, beta-lactamase ratio, CoCl2, 17 h; activation: stronger effect = higher value. In outline:
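Reporter activity (beta-lactamase, CCF4 460nm/530nm ratio) in HRE-bla ME-180 cells is recorded after 17 h compound exposure with EC50 CoCl2 at 37 degrees Celsius. AC50 values come from titration data.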
On to `COCCn1c(=O)cnc2cnc(Oc3ccccc3)nc21`, for which the activation is 10.1%.
Same read-out and setting: the same measure for `c1ccc(Nc2cc(-c3ccoc3)ncn2)cc1`: -8.49%.
Turning to `CC(=O)NCCNc1ncnc2ccc(-c3c(C)noc3C)cc12`, the Potency was 3.16 µM (active).

System in a further test: not listed separately
The test is described as follows: qHTS Assay for Lipid Storage Modulators (AID 1519; calls by dose curve; further: on the % scale 0 is the no-effect control and ±100 the full control effect). The following applies: Drosophila S3 cells, BODIPY lipid droplet/cell ratio, laser cytometry; at 57.5 µM (top of the series); cells loaded with oleic acid. The method in brief: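 Cells seeded at 5,000 per well were treated with compounds over a concentration series and loaded with oleic acid (400 uM, as added). Lipid droplet fluorescence (488 nm excitation, 500-530 nm channel) was read by laser-scanning cytometry and normalized to 20 uM Triacsin C.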
Consider `CN(C)Cc1ccccc1-c1cc(N(C)Cc2ccco2)ncn1`, for which the activity change, negative = inhibition was 5.32%.
On the same count and under the same terms, the same measure for `c1cncc(-c2cncnc2NC2CCNCC2)c1`: 6.71%; for `Cn1cc(-c2nc3cnc(Oc4ccccc4)nc3n(C)c2=O)c2ccccc21`: -0.452%.
Still for that read-out and setting: the same measure for `CN(C)c1ncc2nc(-c3ccccc3)c(=O)n(-c3ccccc3)c2n1`: -3.18%; for `CN1CCN(c2ncc3nc(-c4cc(F)cc(F)c4)c(=O)n(C4CC4)c3n2)CC1`: 1.65%; for `O=c1c(-c2ccc(F)cc2)nc2cnc(N3CCNCC3)nc2n1Cc1ccc(F)cc1`: 2.38%.
Same read-out and setting: for `O=c1c(-c2cc(F)cc(F)c2)nc2cncnc2n1-c1ccccc1` the value was 6.93%.
With `CN(Cc1ccco1)c1ncncc1-c1ccccc1Cl`, the activity change, negative = inhibition is 7.31%.
Same read-out and setting: for `O=c1cnc2cnc(N3CCOCC3)nc2n1CCc1ccccc1` the value was 3.67%.
On the same count and under the same terms, for `CN1CCN(c2ncncc2-c2ccc(C(=O)N(C)C)cc2)CC1` the value was 1.02%.
The same measure, in the same setting: the same measure for `CC(=O)NCCNc1ncncc1-c1ccccc1C`: 6.81%; for `COCCn1c(=O)cnc2cnc(Oc3ccccc3)nc21`: 3.04%.
Regarding `COCCn1c(=O)c(-c2ccc(Cl)cc2)nc2cnc(Oc3cccc(Cl)c3)nc21`, the activity change, negative = inhibition was 4.42%.
Still for that read-out and setting: for `COc1ccc(CNc2ccnc(-c3ccc4c(c3)OCO4)n2)c(OC)c1` the value was 4.67%; for `COc1ncc2nc(-c3cc(F)cc(F)c3)c(=O)n(C)c2n1`, 5.28%; for `COc1cccc(Nc2ncc3nc(-c4ccccc4)c(=O)n(Cc4cccs4)c3n2)c1`, 5.46%.
Still for that read-out and setting: for `COc1ccc(-c2nc3cnc(N4CCN(C)CC4)nc3n(Cc3ccc(F)cc3)c2=O)cc1` the value was 0.278%.
The same measure, in the same setting: for `COCCn1c(=O)c(-c2cc(F)cc(F)c2)nc2cnc(N3CCOCC3)nc21` the value was 6.45%; for `CN(C)c1ncnc2ccc(-c3cccnc3)cc12`, 3.37%; for `CCNc1ncc2nc(-c3cn(C)c4ccccc34)c(=O)n(Cc3cccc(OC)c3)c2n1`, 2.75%.
On to `COc1ccc(Oc2ncc3nc(C)c(=O)n(-c4ccccc4)c3n2)cc1`, for which the activity change, negative = inhibition is 6.06%.
As to `CN(C)Cc1ccccc1-c1nc(NCc2cccs2)c2ccccc2n1`, the activity change, negative = inhibition is -0.128%.
Still for that read-out and setting: the same measure for `CN(Cc1ccco1)c1ncncc1-c1cccc(C#N)c1`: 5.47%; for `O=c1c(-c2ccc(F)cc2)nc2cnc(N3CCOCC3)nc2n1Cc1cccs1`: -1.08%.
Still for that read-out and setting: the same measure for `CCNc1ncc2nc(-c3ccc(Cl)cc3)c(=O)n(C[C@H]3CCCO3)c2n1`: -12.7%; for `COc1ccc(-n2c(=O)c(-c3cccs3)nc3cnc(N(C)C)nc32)cc1`: 7.83%.
The same measure, in the same setting: for `Cn1cc(-c2nc3cnc(Oc4ccccc4)nc3n(C3CC3)c2=O)c2ccccc21` the value was 1.27%; for `O=c1c(-c2cccs2)nc2cnc(N3CCOCC3)nc2n1Cc1ccc(F)cc1`, -2.08%.
`O=c1c(-c2cc(F)cc(F)c2)nc2cncnc2n1Cc1ccccc1`: the activity change, negative = inhibition is 2.57%.
In the case of `c1ccc(Nc2cc(-c3ccoc3)ncn2)cc1`, the activity change, negative = inhibition is 8.08%.
The same measure, in the same setting: for `COc1ccc(Oc2ncc3nc(-c4cn(C)c5ccccc45)c(=O)n(C4CC4)c3n2)cc1` the value was 2.32%; for `COCCNc1ncncc1-c1c(C)noc1C`, 3.6%; for `Cc1noc(C)c1-c1ccc2ncnc(Nc3ccc(F)cc3)c2c1`, 6.07%.
Same read-out and setting: for `O=c1c(-c2cccs2)nc2cnc(N3CCOCC3)nc2n1Cc1cccs1` the value was -15.7%.
Still for that read-out and setting: for `Cc1noc(C)c1-c1ccc2ncnc(N(C)C)c2c1` the value was 3.59%; for `CC(=O)NCCNc1ncnc2ccc(-c3c(C)noc3C)cc12`, 3.36%.
Take `CN(C)c1ncc2nc(-c3cn(C)c4ccccc34)c(=O)n(C[C@H]3CCCO3)c2n1`: the activity change, negative = inhibition was 6.78%.
Still for that read-out and setting: for `CN1CCN(c2ncc3nc(-c4ccc(Cl)cc4)c(=O)n(Cc4cccs4)c3n2)CC1` the value was 0.387%; for `CN(Cc1ccco1)c1ncncc1-c1ccoc1`, 6.13%.
